Measurements reported in PubChem BioAssay (NCATS).
Inconclusive results are not listed. A number with no mark means an inactive call. Activity calls are given as the source filed them. Calls follow the shape of the dose curve; as a rule, active = well fitted curve in the direction sought with a large enough effect; inconclusive = small, poorly fitted or top-dose-only effect, or another doubt; inactive = no such curve, though single readings can be large; an effect the other way counts as inactive or inconclusive.

Legend:
[1] = qHTS of pediatric cancer cell lines to identify multiple opportunities for drug repurposing: Confirmatory screen for Saos-2 cells (AID 1347127); also: nearly all actives have a fitted effect of over 60% in size; also: potency is read from the fitted curve at half-maximal effect
In short: (§1)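 Cells (500-1,000/well) rested 5 h, then received compounds for 48 h; metabolically active cells were measured by CellTiter-Glo luminescence. Final concentrations spanned up to 46 µM (MIPE, 11-point) or 0.59 nM-46 µM (NPC, 8-point) in primary screens, 11-point in follow-ups.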

[2] = qHTS of pediatric cancer cell lines to identify multiple opportunities for drug repurposing: Confirmatory screen for OHS-50 cells (AID 1347128);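 also: compound exposure lasted 48 h at 37 degrees C; nearly all actives have a fitted effect of over 55% in size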; also: potency is read from the fitted curve at half-maximal effect
In short: as §1

[3] = qHTS of pediatric cancer cell lines to identify multiple opportunities for drug repurposing: Confirmatory screen for SK-N-SH cells (AID 1347129);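 also: cells exposed to compound for 48 h before viability read; nearly all actives have a fitted effect of over 60% in size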; also: potency is read from the fitted curve at half-maximal effect
In short: as §1

[4] = molecular target: Furin (Homo sapiens) (UniProt P09958); test: Furin counterscreen qHTS for Zika virus inhibitors (AID 1347149); also: potency is read from the fitted curve at half-maximal effect; nearly all actives have a fitted effect of over 70% in size
In short: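 Counterscreen measures cleavage of 2 microM BOC-RVRR-AMC, below its ~15 microM Km, by 5 nM full-length human furin at pH 7.0 after a 15-min compound preincubation. Inhibition derives from the 15-min fluorescence increase at 37C.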

[5] = system: Zika virus NS2B-NS3 protease (linked construct); test: Confirmatory screen NINDS AMC qHTS for Zika virus inhibitors (AID 1347152); also: potency is read from the fitted curve at half-maximal effect; nearly all actives have a fitted effect of over 70% in size
In short: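 In this dose-response qHTS, AMC release from 10 microM Bz-Nle-KRR-AMC by 1 nM linked protease is measured over 15 minutes (about 20% conversion) at pH 8.0. Percent inhibition is fitted to a 4-parameter Hill curve.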

[6] = system: Zika virus NS2B-NS3 protease (unlinked complex); test: Confirmatory screen GU AMC qHTS for Zika virus inhibitors (AID 1347153); also: nearly all actives have a fitted effect of over 70% in size
In short: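 Unlinked NS2B-NS3 complex (25 nM) in 10 mM Tris-HCl pH 8.0, 0.01% Tween 20 preincubated 15 min with compound, then 10 microM Bz-Nle-KRR-AMC (Km 18.3 µM). Fluorescence change over 15 min, normalized, Hill-fitted.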

[7] = system: Zika virus NS2B-NS3 protease; test: Primary screen GU AMC qHTS for Zika virus inhibitors (AID 1347154); also: nearly all actives have a fitted effect of over 70% in size; also: potency is read from the fitted curve at half-maximal effect;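 as to activity change, negative = inhibition: 0% = no-inhibitor control and -100% = no-enzyme control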
In short: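 Fluorogenic AMC-substrate cleavage by noncovalent NS2B-NS3 protease complex (25 nM, pH 8.0 Tris buffer with Tween 20) followed for 15 minutes at room temperature (~20% conversion). Percent inhibition from ex340/em450 signal change, fitted by 4-parameter Hill equation.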

[8] = ZIKV-mCherry secondary qHTS for Zika virus inhibitors (AID 1347158); also: potency is read from the fitted curve at half-maximal effect
In short: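 This orthogonal imaging screen measured ZIKV-mCherry infection of Vero cells exposed to compound, MOI 1, 48-72 h. Percent infection came from segmented nuclei scored mCherry-positive above 3 SD of negative controls.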

[9] = system: Zika virus NS2B-NS3 protease (linked); test: 384 well plate NINDS AMC confirmatory qHTS for Zika virus inhibitors (AID 1347163);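 also: linked protease at 5 30 or 60 nM final depending on run; fluorescence of AMC released from Ac-VKTGKR-AMC peptide cleaved by the protease; top concentration of the series differs between compounds; 0% = no-inhibitor control and -100% = no-enzyme control; nearly all actives have a fitted effect of over 50% in size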
In short: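 Enzyme (5, 30 or 60 nM final) first met test compounds for ~15 min. The AMC-tagged peptide Ac-VKTGKR-AMC followed at 30 microM. Fluorescence was then recorded at 25 min and scaled against no-enzyme and no-inhibitor wells.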

[10] = system: Zika virus NS2B-NS3 protease (linked construct); test: 384 well plate NINDS Rhodamine confirmatory qHTS for Zika virus inhibitors (AID 1347164);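 also: top concentration of the series differs between compounds; plate controls were no-inhibitor control for no effect and no-enzyme control for full effect; nearly all actives have a fitted effect of over 65% in size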
In short: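 Compounds are incubated about 15 minutes with linked protease (5, 30 or 60 nM final). Rhodamine 110-tagged Ac-LKRR substrate (10 microM final) is added and fluorescence measured after 25 minutes.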

[11] = Vero cells viability qHTS for Zika virus inhibitors (AID 1347167); also: % is scaled to controls: 0 for no effect and ±100 for the full control effect
In short: (§2)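 Luminescent ATP readout (CellTiter Glo) after 30 min at 37 degrees C gives viability; cells in DMEM + 4% FBS were treated 24 to 48 hours with compound, following overnight attachment.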

[12] = HepG2 cells viability qHTS for Zika virus inhibitors (AID 1347168); also: potency is read from the fitted curve at half-maximal effect
In short: as §2

[13] = system: Zika virus NS2B-NS3 protease (unlinked complex); test: Primary screen GU Rhodamine qHTS for Zika virus inhibitors: Unlinked NS2B-NS3 protease assay (AID 1347159); also: nearly all actives have a fitted effect of over 60% in size; also: potency is read from the fitted curve at half-maximal effect; as to activity change, negative = inhibition: % is scaled to controls: 0 for no effect and ±100 for the full control effect
In short: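 In dose–response format, inhibition of unlinked protease (25 nM) was measured with 1.5 microM bis-peptide Rhodamine110 substrate. Aprotinin served as the intraplate control.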

[14] = system: Zika virus NS2B-NS3 protease (linked construct); test: Primary screen NINDS Rhodamine qHTS for Zika virus inhibitors (AID 1347160); also: nearly all actives have a fitted effect of over 55% in size; also: potency is read from the fitted curve at half-maximal effect; as to activity change, negative = inhibition: % is scaled to controls: 0 for no effect and ±100 for the full control effect
In short: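 Each compound, titrated, sat 15 min with 25 nM linked protease before 1.5 microM Rhodamine110 substrate went in. Fluorescence gain over the next 15 min, in pH 8.0 Tris with Tween 20, gave Hill-fitted curves.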

Furin (Homo sapiens), sequence (P09958 whole entry, looked up): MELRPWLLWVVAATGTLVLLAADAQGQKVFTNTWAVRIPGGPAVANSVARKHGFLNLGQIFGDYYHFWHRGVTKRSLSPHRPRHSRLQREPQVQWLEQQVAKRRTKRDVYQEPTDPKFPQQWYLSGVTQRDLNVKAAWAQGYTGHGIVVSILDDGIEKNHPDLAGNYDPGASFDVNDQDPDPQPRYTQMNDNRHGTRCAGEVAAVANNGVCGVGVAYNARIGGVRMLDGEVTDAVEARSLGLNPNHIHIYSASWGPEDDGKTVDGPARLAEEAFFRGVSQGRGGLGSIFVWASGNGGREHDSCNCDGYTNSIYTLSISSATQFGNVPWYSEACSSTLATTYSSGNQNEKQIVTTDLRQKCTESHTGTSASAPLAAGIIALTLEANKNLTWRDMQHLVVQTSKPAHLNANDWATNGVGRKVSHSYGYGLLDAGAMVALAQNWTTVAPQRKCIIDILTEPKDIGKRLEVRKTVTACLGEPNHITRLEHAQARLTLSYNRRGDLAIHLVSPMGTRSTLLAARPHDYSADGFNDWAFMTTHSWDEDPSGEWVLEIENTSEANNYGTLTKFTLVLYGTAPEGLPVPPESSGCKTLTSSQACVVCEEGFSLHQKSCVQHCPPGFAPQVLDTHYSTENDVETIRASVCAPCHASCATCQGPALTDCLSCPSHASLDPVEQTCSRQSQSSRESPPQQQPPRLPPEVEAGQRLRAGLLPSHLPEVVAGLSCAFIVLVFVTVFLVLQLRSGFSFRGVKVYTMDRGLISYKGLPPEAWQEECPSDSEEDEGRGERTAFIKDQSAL

**Q.** With `C[C@@]12O[C@@H](C[C@]1(O)CO)n1c3ccccc3c3c4c(c5c6ccccc6n2c5c31)CNC4=O` as the compound, how does the Potency [1] read?
**A.** 1.31 µM (active)

**Q.** What about the Potency [2] of the same compound?
**A.** 4.65 µM (active)

**Q.** What about the Potency [3] of the same compound?
**A.** 5.26 µM (active)

**Q.** What about the Potency [4] of the same compound?
**A.** 7.62 µM (active)

**Q.** What about the Potency [5] of the same compound?
**A.** 24.1 µM (active)

**Q.** What about the Potency [6] of the same compound?
**A.** 24.1 µM (active)

**Q.** What about the Potency [7] of the same compound?
**A.** 21.5 µM (active)

**Q.** And the Potency [8]?
**A.** 8.91 µM (active)

**Q.** What about the Potency [9] of the same compound?
**A.** inactive

**Q.** And the Potency [10]?
**A.** inactive

**Q.** And the Potency [11]?
**A.** inactive

**Q.** What about the Potency [12] of the same compound?
**A.** 16.5 µM (active)

**Q.** For `CC[C@@H]1C(=O)N(C)c2cnc(Nc3ccc(C(=O)NC4CCN(C)CC4)cc3OC)nc2N1C1CCCC1`, which Potency [1] is on record?
**A.** 0.0369 µM (active)

**Q.** What about the Potency [2] of the same compound?
**A.** 0.0522 µM (active)

**Q.** And the Potency [3]?
**A.** 6.62 µM (active)

**Q.** What about the Potency [7] of the same compound?
**A.** inactive

**Q.** Which results are given for `CN(C)CC(C)(C)CNc1nn2c(-c3ccccc3)nnc2cc1C1CCC1`?
**A.** Potency [1]: inactive; Potency [2]: inactive; Potency [3]: inactive; Potency [7]: inactive; Potency [13]: inactive; Potency [14]: inactive

**Q.** What does the source list for `COc1c(OCCCN2CCOCC2)ccc2c3n(c(=NC(=O)c4cnc(N)nc4)nc12)CCN3`?
**A.** Potency [1]: 0.644 µM (active); Potency [2]: 2.29 µM (active); Potency [3]: 2.04 µM (active); Potency [7]: inactive; activity change, negative = inhibition [13]: 19.8% [at 19.1 µM]; outcome [14]: inactive [at 10.7 µM]

**Q.** Which Potency [1] does the source give for `Cc1cc(N2CCOCC2)cc2[nH]c(-c3c(NC[C@@H](O)c4cccc(Cl)c4)cc[nH]c3=O)nc12` here?
**A.** 3.69 µM (active)

**Q.** And the Potency [2]?
**A.** 3.29 µM (active)

**Q.** And the Potency [3]?
**A.** 3.72 µM (active)

**Q.** And the Potency [6]?
**A.** inactive

**Q.** And the Potency [7]?
**A.** 17.1 µM (active)

**Q.** And the Potency [14]?
**A.** inactive

**Q.** What about the Potency [9] of the same compound?
**A.** inactive

**Q.** What about the Potency [11] of the same compound?
**A.** inactive

**Q.** For `Cc1ccc(-c2ncn(-c3ccc(Nc4nccc(-c5cccc(N6CCOCC6)c5)n4)cc3)n2)cn1`, which Potency [1] is on record?
**A.** 0.107 µM (active)

**Q.** And the Potency [2]?
**A.** 0.537 µM (active)

**Q.** What about the Potency [3] of the same compound?
**A.** 0.303 µM (active)

**Q.** What about the Potency [7] of the same compound?
**A.** inactive

**Q.** With `CC[C@H]1CN2CCc3cc(OC)c(OC)cc3[C@H]2C[C@@H]1C[C@@H]1NCCc2cc(OC)c(OC)cc21` as the compound, how does the Potency [1] read?
**A.** 0.928 µM (active)

**Q.** What about the Potency [2] of the same compound?
**A.** 0.414 µM (active)

**Q.** And the Potency [3]?
**A.** 0.332 µM (active)

**Q.** What about the Potency [7] of the same compound?
**A.** inactive

**Q.** Which Potency [1] does the source give for `O=c1[nH]nc(Sc2ncc([N+](=O)[O-])s2)n1-c1ccc2c(c1)OCCO2` here?
**A.** 8.27 µM (active)

**Q.** And the Potency [2]?
**A.** 13.1 µM (active)

**Q.** And the Potency [3]?
**A.** 9.35 µM (active)

**Q.** What about the Potency [7] of the same compound?
**A.** inactive

**Q.** For `COCCn1c2c([n+](Cc3cnccn3)c1C)C(=O)c1ccccc1C2=O`, which Potency [1] is on record?
**A.** 0.0074 µM (active)

**Q.** And the Potency [2]?
**A.** 0.0052 µM (active)

**Q.** And the Potency [3]?
**A.** 0.235 µM (active)

**Q.** What about the Potency [7] of the same compound?
**A.** inactive

**Q.** For `CCNC(=O)Nc1ccc2ncc(Nc3ccc(C)cc3)nc2n1`, which Potency [1] is on record?
**A.** inactive

**Q.** What about the Potency [2] of the same compound?
**A.** inactive

**Q.** And the Potency [3]?
**A.** inactive

**Q.** What about the Potency [7] of the same compound?
**A.** inactive

**Q.** And the Potency [13]?
**A.** 25.1 µM (active)

**Q.** And the Potency [14]?
**A.** 35.5 µM (active)
